Inconclusive results are not listed. Entries that show only a call come without a potency. The source made the active and inactive calls. Calls follow the shape of the dose curve; as a rule, active = well fitted inhibition curve with a large enough effect; inconclusive = small, poorly fitted or top-dose-only effect; inactive = flat fitted curve, though single readings scatter.
system: CP201; assay: qHTS profiling for inhibitors of Plasmodium falciparum proliferation (AID 504749); also: nearly all actives have a fitted effect of over 60% in size; details: P. falciparum in erythrocytes, SYBR Green DNA, 72 h; series mostly up to 28.7 µM
How it was run: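 Three-day growth assay of blood-stage parasites in erythrocytes (0.3% parasitemia, 2.5% hematocrit) at 37 C, 5% CO2, quantified by SYBR Green DNA staining after overnight detergent lysis.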
Potency is read from the fitted curve at half-maximal effect.

SMILES	Potency
C[C@H](N)Cc1ccccc1	inactive
C[C@]12C=CC(=O)C=C1CC[C@@H]1C2CC[C@]2(C)OC(=O)CCC12 (some centres not stated)	inactive
OCC(O)[C@H]1O[C@@H]2O[C@H](C(Cl)(Cl)Cl)O[C@@H]2[C@H]1O (some centres not stated)	inactive
CC1(C)[C@@H](C=C(Cl)Cl)[C@@H]1C(=O)OCc1c(F)c(F)cc(F)c1F	inactive
CC1(C)S[C@@H]2[C@H](N)C(=O)N2C1C(=O)O (some centres not stated)	inactive
C=C1Nc2ccccc2C(=O)N1c1ccccc1C	inactive
CC1OC(O[C@H]2C[C@@H](O)[C@]3(CO)[C@@H]4C(CC[C@]3(O)C2)[C@@]2(O)CC[C@H](C3=CC(=O)OC3)[C@@]2(C)C[C@H]4O)C(O)C(O)C1O (some centres not stated)	inactive
O=[N+]([O-])OC1CO[C@H]2C(O[N+](=O)[O-])COC12 (some centres not stated)	inactive
CCOC(=O)/C=C(C)/C=C/CC(C)CCCC(C)C (configuration not stated)	inactive
[S]=[Sb][S][Sb]=[S]	inactive
CN1C2CCC1C(C(=O)O)C(OC(=O)c1ccccc1)C2 (configuration not stated)	inactive
C[C@@H]1CC[C@H]2[C@@H](C)C(=O)O[C@@H]3OC4(C)CC[C@@H]1C32OO4 (some centres not stated)	30.1 nM (active)
Cc1ccc2c(c1)[C@@H]1CN(C)CC[C@H]1N2	inactive
Nc1nc(O)c(-c2ccccc2)o1	inactive
C=CC[N+]1(C)CCC23c4c5ccc(O)c4O[C@H]2C(=O)CC[C@@]3(O)C1C5 (some centres not stated)	inactive
OC[C@@H](O)[C@H]1O[C@@H]2OC(C(Cl)(Cl)Cl)O[C@H]2[C@H]1O (some centres not stated)	inactive
CCCCCCC(=O)O[C@H]1CC[C@H]2[C@@H]3CCC4CC(=O)C=C(C)[C@]4(C)[C@H]3CC[C@]12C (some centres not stated)	inactive
